Results taken from PubChem BioAssay.
Active and inactive are the calls of the source.

Columns and labels:
[1] = E. coli DRC41 culture turbidity changes, primary screen, E. coli filamentation inducer project, strain DRC41, OD650, 48 h (AID 1152);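 note: E. coli MC1000 strain DRC41 lacking acrAB efflux pump and sulA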; conditions: E. coli DRC41 (acrAB sulA), higher = more signal, called active from +8 up or from −8 down
[2] = small-molecule binders of probe aLefty1, primary screen, biochemical, small-molecule microarray, 635/667 nm fluorescence (AID 1153); conditions: higher = more signal;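 note: score merges spot fluorescence with signal-to-noise ratio from the scanned slide images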
[3] = PSAC antagonists in infected red cells, primary screen, cell-based, P. falciparum Indochina, OD700, 1 h (AID 1154); conditions: P. falciparum Indochina infected RBC osmotic lysis, higher = more signal, called active from +8 up or from −8 down
[4] = PSAC antagonists in infected red cells, primary screen, cell-based, P. falciparum Indochina, OD700, 2 h (AID 1155);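 note: lysis reports solute entry through the parasite surface anion channel PSAC; channel blockers reduce lysis of infected cells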; conditions: P. falciparum Indochina infected erythrocytes, osmotic lysis OD700; higher = more signal, called active from +8 up or from −8 down
[5] = osmotic lysis modulators in infected erythrocytes, primary screen, PSAC antagonist project, cell-based, P. falciparum Indochina, OD700, 3 h (AID 1156); conditions: higher = more signal, called active from +8 up or from −8 down
[6] = PSAC antagonists in infected red cells, primary screen, cell-based, P. falciparum Indochina, OD700, 18 h (AID 1157); conditions: P. falciparum Indochina infected erythrocytes, osmotic lysis OD700, 18 h; higher = more signal, called active from +8 up or from −8 down
[7] = modulators of S6 phosphorylation in cells, primary screen, cell-based, A549, cytoblot, luminescence, serum-stimulated (AID 1158); conditions: A549 phospho-S6 cytoblot, 5 h, higher = more signal;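 note: serum-stimulated A549 lung adenocarcinoma cells; signal is phosphorylated S6 detected by cytoblot immunostaining with HRP secondary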
[8] = biological target: NADPH oxidase 2 (Homo sapiens) (UniProt P04839); experiment: NOX2-dependent H2O2 signal modulators, primary screen, NOX inhibitor project, cell-based, HEK293-NOX2, PMA-stimulated, Amplex Red fluorescence (AID 1159); conditions: 45 min, higher = more signal, called active from +8 up or from −8 down; note: test concentration not given here
Chain of NADPH oxidase 2 (Homo sapiens) (P04839 whole entry, looked up): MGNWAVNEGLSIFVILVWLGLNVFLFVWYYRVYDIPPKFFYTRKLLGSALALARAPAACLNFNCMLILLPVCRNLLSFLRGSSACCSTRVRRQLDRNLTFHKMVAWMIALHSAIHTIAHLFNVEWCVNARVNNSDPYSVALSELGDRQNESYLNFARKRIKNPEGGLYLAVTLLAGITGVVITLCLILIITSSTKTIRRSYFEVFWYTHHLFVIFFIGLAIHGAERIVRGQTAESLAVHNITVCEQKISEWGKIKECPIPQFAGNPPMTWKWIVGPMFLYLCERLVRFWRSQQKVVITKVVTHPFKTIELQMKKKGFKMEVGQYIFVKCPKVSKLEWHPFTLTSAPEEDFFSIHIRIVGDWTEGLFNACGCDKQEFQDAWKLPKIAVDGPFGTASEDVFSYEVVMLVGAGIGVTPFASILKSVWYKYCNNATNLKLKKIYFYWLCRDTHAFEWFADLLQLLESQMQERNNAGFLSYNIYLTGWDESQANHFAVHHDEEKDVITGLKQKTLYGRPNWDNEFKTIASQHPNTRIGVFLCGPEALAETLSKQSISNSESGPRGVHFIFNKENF

[9] = biological target: NADPH oxidase 4 (Homo sapiens) (UniProt Q9NPH5); experiment: NOX4-dependent H2O2 signal modulators, primary screen, NOX inhibitor project, cell-based, HEK293-NOX4, tetracycline-induced, Amplex Red fluorescence (AID 1160); conditions: 45 min, higher = more signal, called active from +8 up or from −8 down
Chain of NADPH oxidase 4 (Homo sapiens) (Q9NPH5 whole entry, looked up): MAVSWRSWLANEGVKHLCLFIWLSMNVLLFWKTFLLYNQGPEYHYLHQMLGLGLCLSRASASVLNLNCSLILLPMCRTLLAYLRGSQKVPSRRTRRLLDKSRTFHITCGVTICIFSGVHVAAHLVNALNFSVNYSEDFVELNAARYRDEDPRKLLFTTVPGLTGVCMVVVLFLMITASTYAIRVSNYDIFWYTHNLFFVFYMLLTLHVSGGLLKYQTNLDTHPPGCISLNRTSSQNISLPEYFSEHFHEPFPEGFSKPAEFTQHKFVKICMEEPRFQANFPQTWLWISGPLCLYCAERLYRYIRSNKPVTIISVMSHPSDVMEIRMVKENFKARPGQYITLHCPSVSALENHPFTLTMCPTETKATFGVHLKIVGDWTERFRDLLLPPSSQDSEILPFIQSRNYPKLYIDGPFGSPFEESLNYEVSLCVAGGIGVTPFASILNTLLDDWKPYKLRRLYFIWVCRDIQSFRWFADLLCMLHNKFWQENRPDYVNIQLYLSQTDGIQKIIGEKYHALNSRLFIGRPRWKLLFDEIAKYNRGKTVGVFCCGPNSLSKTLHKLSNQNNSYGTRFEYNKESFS

[10] = biological target: NADPH oxidase 5 (Homo sapiens) (UniProt Q96PH1); experiment: NOX5-dependent H2O2 signal modulators, primary screen, NOX inhibitor project, cell-based, HEK293-NOX5, Amplex Red fluorescence (AID 1161); conditions: HEK293-NOX5, ionomycin, 45 min, higher = more signal
Chain of NADPH oxidase 5 (Homo sapiens) (Q96PH1 whole entry, looked up): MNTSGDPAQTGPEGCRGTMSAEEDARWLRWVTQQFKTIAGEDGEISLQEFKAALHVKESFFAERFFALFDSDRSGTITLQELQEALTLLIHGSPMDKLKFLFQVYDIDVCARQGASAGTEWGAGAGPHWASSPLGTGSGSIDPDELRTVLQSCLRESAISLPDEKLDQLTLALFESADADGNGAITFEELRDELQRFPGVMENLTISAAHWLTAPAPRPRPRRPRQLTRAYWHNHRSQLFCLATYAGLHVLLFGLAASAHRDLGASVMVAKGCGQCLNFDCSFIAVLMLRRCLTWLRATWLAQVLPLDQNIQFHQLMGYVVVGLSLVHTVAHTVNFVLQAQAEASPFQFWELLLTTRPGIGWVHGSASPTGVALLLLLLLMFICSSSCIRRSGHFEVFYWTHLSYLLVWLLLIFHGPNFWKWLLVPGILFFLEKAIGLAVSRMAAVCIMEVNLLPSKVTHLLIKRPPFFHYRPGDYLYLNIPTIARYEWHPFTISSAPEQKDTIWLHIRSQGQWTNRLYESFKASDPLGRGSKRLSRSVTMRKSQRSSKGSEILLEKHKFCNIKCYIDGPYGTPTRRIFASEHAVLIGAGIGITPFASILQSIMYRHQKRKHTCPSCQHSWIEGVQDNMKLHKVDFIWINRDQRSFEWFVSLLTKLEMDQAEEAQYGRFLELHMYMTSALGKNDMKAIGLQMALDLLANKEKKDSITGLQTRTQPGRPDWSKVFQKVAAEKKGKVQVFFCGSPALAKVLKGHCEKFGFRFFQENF

SMILES | z-score [1] | composite z-score [2] | z-score [3] | z-score [4] | z-score [5] | z-score [6] | z-score [7] | z-score [8] | z-score [9] | z-score [10]
COC(=O)[C@@]1(Cc2ccc(OC)cc2)[C@H]2c3cc(C(=O)N4CCCC4)n(CCc4ccc(O)c(OC)c4)c3C[C@H]2CN1C(=O)c1ccccc1 | -1.82 (inactive) | 0.128 | 2.81 (inactive) | 0.626 (inactive) | 0.394 (inactive) | 0.594 (inactive) | 0.389 | -0.124 (inactive) | -1.39 (inactive) | -2.06
COc1cccc(C[C@H]2C[C@@H](CO[Si](C(C)C)(C(C)C)C(C)C)N3C(=O)[C@]4(C(C)=O)O[C@]23[C@H]2C(=O)N(C)C(=O)[C@H]24)c1 | -1.09 (inactive) | -0.0713 | 4.02 (inactive) | 0.867 (inactive) | -0.382 (inactive) | 0.702 (inactive) | -0.267 | 0.083 (inactive) | 0.451 (inactive) | 0.146
CCCN1C(=O)[C@@H]2Cc3c([nH]c4ccccc34)[C@@H](c3cccc(O)c3)N2C1=O | -0.524 (inactive) | 0.0742 | -0.578 (inactive) | -0.108 (inactive) | -0.539 (inactive) | -0.114 (inactive) | 0.257 | -0.904 (inactive) | -1.02 (inactive) | -0.413
CC1=C2[C@@H](CCc3ccccc3)OB(O)C[C@@H]2[C@@H]2C(=O)C=CC(=O)[C@@H]2C1 | -0.23 (inactive) | 0.0402 | 2.27 (inactive) | 0.229 (inactive) | 0.236 (inactive) | 0.182 (inactive) | 0.166 | -0.128 (inactive) | -2 (inactive) | -3.15
CN1C(=O)C2C=CC(C(O)COCc3ccccc3)N(Nc3ccccc3)C2C1=O (stereo not given) | -0.75 (inactive) | 0.167 | 0.625 (inactive) | 0.167 (inactive) | -0.225 (inactive) | 0.63 (inactive) | -1.01 | -2.32 (inactive) | -4.03 (inactive) | -2.63
COc1cc2c(cc1OC)CN(C(=O)[C@@H]1[C@H]3C(=O)O[C@H](c4ccccc4)[C@H](c4ccccc4)N3[C@H](c3ccc(OCCO)cc3)[C@@]13C(=O)Nc1ccc(C#CCCO)cc13)CC2 | 2.02 (inactive) | 0.273 | 2.85 (inactive) | 0.0851 (inactive) | 0.464 (inactive) | -1.1 (inactive) | 1.71 | -0.303 (inactive) | -0.458 (inactive) | -4.23
CCOC(=O)C1=CC[C@@H](c2ccc(N(CC)CC)cc2)N(S(=O)(=O)c2ccc(C)cc2)[C@H]1c1ccc([N+](=O)[O-])cc1 | -1.24 (inactive) | 0.437 | 1.66 (inactive) | 0.86 (inactive) | 0.723 (inactive) | 0.779 (inactive) | -0.779 | 0.599 (inactive) | -1.37 (inactive) | -0.131
COCCOC(=O)N1C(=O)[C@@]2(c3cc(C#Cc4ccc(OC)cc4)ccc31)[C@H](c1ccc(OCCO)cc1)N1[C@H](c3ccccc3)[C@H](c3ccccc3)OC(=O)[C@H]1[C@@H]2C(N)=O | 0.629 (inactive) | 0.291 | 5.54 (inactive) | 2.19 (inactive) | 0.528 (inactive) | 0.924 (inactive) | -0.141 | 1.49 (inactive) | 1.03 (inactive) | 1.85
C=CCC(OC(C)=O)[C@@H]1[C@@H](N(Cc2cccc3ccccc23)C(=O)c2ccc(C)cc2)c2cc(OCCCO)ccc2N1C(=O)c1ccc2ccccc2c1 (stereo not given in full) | 2.04 (inactive) | 0.25 | 0.306 (inactive) | -0.171 (inactive) | -1.1 (inactive) | -0.888 (inactive) | 1.86 | -1.14 (inactive) | 0.935 (inactive) | 2.64
COCCOC(=O)N1C(=O)[C@@]2(c3cc(C#CC4(O)CCCCCC4)ccc31)[C@H](C(=O)N1CCN(c3ncccn3)CC1)[C@H]1C(=O)O[C@H](c3ccccc3)[C@H](c3ccccc3)N1[C@@H]2c1ccc(O)cc1 | 0.923 (inactive) | 0.63 | 0.71 (inactive) | 0.566 (inactive) | 0.991 (inactive) | 0.613 (inactive) | 0.274 | 1.43 (inactive) | -1.31 (inactive) | 1.49
C=C(/C(=C/C[C@@H](OC(C)=O)c1ccccc1OCCO)c1cnc2ccccc2c1)C(C)C | 0.0675 (inactive) | -0.0428 | 11.6 (active) | 2.53 (inactive) | 1.82 (inactive) | 1.04 (inactive) | 0.458 | -1.08 (inactive) | -1.28 (inactive) | -1.49
CCOC(=O)C[C@H]1[C@H](OC(=O)Cc2ccc3c(c2)OCO3)[C@@H](NC(=O)c2ccccc2)c2cc(OCCCO)ccc2N1C(=O)c1ccccc1 | 1.7 (inactive) | -0.103 | 1.05 (inactive) | 0.396 (inactive) | -0.707 (inactive) | -0.281 (inactive) | 0.149 | 0.366 (inactive) | 0.759 (inactive) | 0.322
C=CCC(OC(C)=O)[C@@H]1[C@@H](N(Cc2ccc(-c3cccc(C(F)(F)F)c3)o2)C(=O)c2cccc3ccccc23)c2cc(OCCCO)ccc2N1C(=O)c1ccc(-c2ccccc2)cc1 (stereo not given in full) | -0.985 (inactive) | -0.012 | 0.531 (inactive) | 0.431 (inactive) | 2.33 (inactive) | 0.485 (inactive) | -0.326 | -0.959 (inactive) | -1.45 (inactive) | -1.08
[N-]=[N+]=NCc1ccccc1C[C@]1(C(=O)NCCN2CCOCC2)COC(c2ccc(OCCCO)cc2)=N1 | 0.581 (inactive) | 0.265 | 23.9 (active) | 10.2 (active) | 3.35 (inactive) | 2.09 (inactive) | 0.132 | -0.379 (inactive) | 0.846 (inactive) | 0.109
COc1cc(C(O)C2C=CC3C(=O)N(C)C(=O)C3N2NC(=O)OC(C)(C)C)cc(OC)c1OC (stereo not given) | -1.47 (inactive) | 0.733 | -0.249 (inactive) | 1 (inactive) | -0.226 (inactive) | 1.12 (inactive) | -1.27 | -0.231 (inactive) | -0.726 (inactive) | -1.48
C=CCOC(=O)[C@@H]1[C@H]2C(=O)O[C@H](c3ccccc3)[C@H](c3ccccc3)N2[C@H](c2ccc(OCCOC(=O)[C@@H]3C[C@@H]4C(=O)N[C@@H](CCCCNC(C)=O)C(=O)N4[C@@H]3c3ccc(O)cc3)cc2)[C@@]12C(=O)Nc1ccc(I)cc12 | 0.158 (inactive) | 0.998 | 0.978 (inactive) | 1.08 (inactive) | 1.45 (inactive) | 0.718 (inactive) | -0.581 | 1.42 (inactive) | 1.35 (inactive) | 0.716
COc1ccc([Si](C)(C)[C@H]2[C@H](CC(=O)N3CCC[C@H]3CO)O[C@@]3(C(=O)N(Cc4ccc(N5C(=O)c6cccc7cccc5c67)cc4)c4ccccc43)[C@@H]2C)cc1 | -0.0217 (inactive) | 0.0903 | 6.9 (inactive) | 1.31 (inactive) | 1.72 (inactive) | 0.771 (inactive) | 0.298 | 1.86 (inactive) | 1.19 (inactive) | 2.62
COC(=O)[C@@]1(Cc2ccc(OC)cc2)[C@H]2c3cc(C(=O)N(C)C)n(CCF)c3C[C@H]2CN1C(=O)c1ccccc1 | -0.55 (inactive) | 0.624 | 1.81 (inactive) | 0.847 (inactive) | 0.865 (inactive) | 1.06 (inactive) | -0.132 | 0.605 (inactive) | 2.58 (inactive) | 0.602
CC(C)c1ccc(NN2C(C(O)c3cccs3)C=CC3C(=O)N(c4ccccc4)C(=O)C32)cc1 (stereo not given) | -1.5 (inactive) | 0.498 | 3.11 (inactive) | 0.962 (inactive) | 0.566 (inactive) | 0.899 (inactive) | -1.16 | -1.11 (inactive) | -3.51 (inactive) | -2.9
COC(=O)C(CC#Cc1ccc2c(c1)[C@]1(C(=O)N2)[C@H](C(=O)N2CCc3cc(OC)c(OC)cc3C2)[C@H]2C(=O)O[C@H](c3ccccc3)[C@H](c3ccccc3)N2[C@@H]1c1ccc(OCCO)cc1)C(=O)OC | 0.408 (inactive) | 0.546 | 6.17 (inactive) | 2.37 (inactive) | 1.15 (inactive) | 1.28 (inactive) | 0.237 | 1.26 (inactive) | 0.487 (inactive) | 1.32
C[N+](C)(C)CCCCCCNC(=O)[C@@H]1C[C@@H]2C(=O)NCC(=O)N2[C@@H]1c1cccc(OCCO)c1 | 1.73 (inactive) | 0.197 | 3.17 (inactive) | -1.25 (inactive) | 1.56 (inactive) | -1.95 (inactive) | 0.927 | -2.72 (inactive) | -4.12 (inactive) | -5.67
COC(=O)[C@@]1(Cc2ccc(F)cc2)[C@@H]2[C@@H](CC(=O)[C@H]2CC(=O)C(=O)N2CCCC2)CN1C(=O)c1ccccc1 | -1.75 (inactive) | 1.33 | 1.76 (inactive) | 0.367 (inactive) | 0.747 (inactive) | 0.935 (inactive) | -0.502 | 0.67 (inactive) | 0.478 (inactive) | 1.28
CCCCC(=C=CC[C@H](O)c1ccccc1OCCO)C[C@H](O)c1ccccn1 | 1.47 (inactive) | -0.0536 | 4.7 (inactive) | 1.16 (inactive) | 2.3 (inactive) | 0.576 (inactive) | 0.822 | -0.778 (inactive) | -0.193 (inactive) | -1.37
CCCCC=C[C@@H](NC(=O)CCc1ccccc1)c1ccccc1 | -2.27 (inactive) | 0.396 | 1.36 (inactive) | 0.592 (inactive) | -0.985 (inactive) | 1.28 (inactive) | -0.0113 | -0.753 (inactive) | -0.487 (inactive) | 0.736
